This passage reports outcome results from PubChem BioAssay (NCATS).

Results filed as inconclusive are left out. Calls of active or inactive are those of the source. Calls come from the whole dose curve; as a rule, active = well fitted inhibition curve with a large enough effect; inconclusive = small, poorly fitted or top-dose-only effect; inactive = flat fitted curve, though single readings scatter. Where a SMILES comes first, the peptide text is derived from it.

This test deals with NIH3T3. In words: qHTS assay to identify novel small-molecules to repurpose for Merkel cell carcinoma treatment (AID 1296009). Note: nearly all actives have a fitted effect of over 60% in size. The following applies: MCC and control cell lines, CellTiter-Glo viability, 72 h; at 44.8 µM (top of the series) unless noted. From the text:
MCC is a rare and aggressive neuroendocrine skin cancer with limited treatment options. Approximately 80% of MCCs have the Merkel cell polyomavirus (MCPyV) DNA integrated into the host genome (virus-positive: VP-MCC) and viral oncogenes drive oncogenesis. The remaining MCCs are virus-negative (VN-MCC) and are caused by UV mutagenesis. To identify novel treatments for VP-MCC and/or VN-MCC we screened three VP-MCC cell lines (WAGA, MKL-1, MKL-2), three VN-MCC cell lines (MCC-13, MCC-26, UISO), and four immortalized, non-transformed control cell lines (HaCaT, HEK293T, CRL7250, NIH-3T3) against ~2,400 compounds in the NCGC Pharmaceutical Collection (NPC) and ~1,900 compounds in the Mechanism Interrogation PlatE (MiPE). Using cell viability as a readout (CellTiter-Glo assay) we found both overlapping and distinct drugs that can be repurposed for the treatment of VP-MCC and VN-MCC.
A high-throughput screen was conducted in 1536-well white flat bottom plates (Corning) on a Kalypsys robotic system. Cell lines WAGA, MKL-1, MKL-2, MCC-13, MCC-26, UISO, HaCaT, HEK293T, CRL7250, and NIH-3T3 were screened against 2 small molecule annotated drug libraries NPC and MIPE in dose response (8 and 11 pt. respectively) measuring cell viability after 72 hours of incubation. […] A 1,536 pintool (Kalypsys) was used to transfer 23 nL of compound in DMSO to the 1,536-well assay plates. After 72 hr incubation at 37 degree celsius, 2.5 uL of CellTiter-Glo (Promega) was dispensed into each well using a BiorapTR. Plates were incubated at room temperature for 10 min, transferred to a ViewLux (PerkinElmer) and the luminescence was recorded using an exposure time of 2 seconds. Relative luminescence units (RLUs) were normalized to in-plate controls (no cells as a positive (cytotoxicity) control, DMSO as negative control) and the normalized data was processed using NCATS in-house software.
(In qHTS, concentration-response curves come from the screen itself.)
Turning to `O=C(/C=C/c1ccc(O)cc1)OC[C@]12O[C@H]1[C@@H](O)[C@@H]1C=CO[C@@H](O[C@@H]3O[C@H](CO)[C@@H](O)[C@H](O)[C@H]3O)[C@@H]12`, the outcome is “inactive [at 17.4 µM]”.
Turning to `c1ccc(Cc2ncc3c(n2)CCNCC3)cc1`, the compound was called inactive.
As to `Cc1[nH]cnc1C1CCN(c2nc3cccc4c3n2CCC4=O)CC1`, the result was inactive.
`Cc1nnc(C(C)C)n1C1CC2CCC(C1)N2CC[C@H](NC(=O)C1CCC(F)(F)CC1)c1ccccc1` (stereo not given in full): the compound was classed as inactive.
As for `Cc1cn2c(N)c(Cl)cc(C(=O)NCC3CCN(CC(C)C)CC3)c2n1`, the entry is “inactive”; as for `C[C@]12CCC[C@](C)(C(=O)O)C1CCC13C=C(CO)C(CCC12)C3` (stereo not given in full), “inactive”; as for `C[C@H]1[C@H](C)CC[C@]2(C(=O)O)CC[C@]3(C(=O)O)C(=CCC4[C@@]5(C)CC[C@H](O[C@@H]6O[C@H](C)[C@@H](O)[C@H](O)[C@H]6O)C(C)(C)C5CC[C@]43C)[C@H]12` (stereo not given in full), “inactive [at 17.4 µM]”.
On to `Cn1c(=O)cc(N2CCCC(N)C2)n(Cc2ccccc2C#N)c1=O` (stereo not given), for which the compound was called inactive.
Consider `C=C(C(=O)OC)C1CCC2(C)C(O[C@@H]3O[C@H](CO)[C@@H](O)[C@H](O)[C@H]3O)CC(=O)C(C)C2C1O` (stereo not given in full), for which the outcome is “inactive [at 17.4 µM]”.
On to `CC(=O)O[C@@]1(C)C[C@@H](O)[C@]2(O)C=CO[C@@H](O[C@@H]3O[C@H](CO)[C@@H](O)[C@H](O)[C@H]3O)[C@@H]21`, for which the outcome is “inactive [at 17.4 µM]”.
Consider `CC1CCC2(C(=O)OC3OC(CO)C(O)C(O)C3O)CCC3(C)C(=CCC4C5(C)CC(O)C(O)C(C)(C(=O)O)C5CCC43C)C2C1(C)O` (stereo not given), for which the outcome is “inactive [at 17.4 µM]”.
Regarding `CN1Cc2c(N)cccc2C(c2ccccc2)C1` (stereo not given), the compound was classed as inactive.
For the compound `CC1NC(=O)CNC(=O)C(C(C)C)NC(=O)C2CCCN2C(=O)C(C(C)C)NC(=O)C(Cc2c[nH]c3ccccc23)NC1=O` (stereo not given) (cyclo(GAWVPV); configuration not given here), the outcome was “inactive [at 17.4 µM]”.
For `CC1(C)OC(=O)C(OCC2CC2)=C1c1ccc(S(C)(=O)=O)cc1` the value was “inactive”.
For `OC[C@H]1O[C@@H](n2cnc3c(NCc4ccc(O)cc4)ncnc32)[C@H](O)[C@@H]1O` the value was “inactive”; for `CC(=O)O[C@@H]1[C@H](O[C@@H]2O[C@H](CO)[C@@H](O)[C@H](O)[C@H]2O)[C@@H](O[C@@H]2O[C@@H](C)[C@H](O)[C@@H](O[C@@H]3O[C@H](CO)[C@@H](O)[C@H](O)[C@H]3O)[C@H]2O)[C@H](OC(=O)C23CCC4(C)C(=CCC5C6(C)CC(O)C(O[C@@H]7O[C@H](C(=O)O)[C@@H](O)[C@H](O)[C@H]7O)C(C)(C(=O)O)C6CCC54C)C2CC(C)(C)CC3O)O[C@@H]1C` (stereo not given in full), “inactive [at 9.27 µM]”; for `C=C(C)[C@@H](C)[C@H]1O[C@]23C[C@]4(CO2)C(CCC2[C@@]5(C)CC[C@H](O[C@@H]6OC[C@H](O)[C@H](O[C@@H]7O[C@H](CO)[C@@H](O)[C@H](O)[C@H]7O)[C@H]6O[C@@H]6O[C@@H](CO)[C@H](O)[C@H]6O)C(C)(C)C5CC[C@]24C)C3[C@@](C)(O)[C@@H]1OC(C)=O` (stereo not given in full), “inactive [at 9.27 µM]”.
As for `CC1CCC(=O)CC(O)C(O)CC(=O)O1` (stereo not given), the compound was classed as inactive.
As to `COC(=O)c1cc(CN2CCN(C(=N)N)CC2)cc(C(=O)N2CCN(C(=O)c3ccc(C(=N)N)cc3)CC2)c1`, the result was inactive.
For `CCCn1cnc2c(NCc3ccccc3)nc(N[C@H](CC)CO)nc21` the value was “inactive”; for `CC(/C=C/[C@]1(O)[C@@]2(C)CO[C@@]1(C)C[C@@H](O)C2)=C\C(=O)O[C@@H]1O[C@H](CO)[C@@H](O)[C@H](O)[C@H]1O`, “inactive [at 17.4 µM]”; for `CC1OC(OC2C(O)C(C(=O)O)OC(OC3CCC4(C)C(CCC5(C)C4C=CC4=C6CC(C)(C)CC(O)C6(C)CCC45C)C3(C)C)C2OC2OCC(O)C(O)C2O)C(O)C(O)C1O` (stereo not given), “inactive [at 9.27 µM]”.
With `CCN(c1cc(C#CCN2CCOCC2)cc(C(=O)NCc2c(C)cc(C)[nH]c2=O)c1C)C1CCC(N(C)CCOC)CC1` (stereo not given), the compound was classed as inactive.
Regarding `CC1(C)CC[C@]2(C(=O)O[C@@H]3O[C@H](CO)[C@@H](O)[C@H](O)[C@H]3O)CC[C@]3(C)C(=CCC4[C@@]5(C)C[C@@H](O)[C@H](O)C(CO)(CO)C5CC[C@]43C)C2[C@@H]1O` (stereo not given in full), the outcome was “inactive [at 17.4 µM]”.
As for `COC(=O)C12C(=O)C(C)=C(O)C1(C)C(C)=CC1C34CCC(OC3=O)C(C)(C)C4CCC12C` (stereo not given), the entry is “inactive [at 17.4 µM]”; as for `CC12CC34C=CC(=O)C(C)(CCC(=O)O)C3C(CC1C4)O2` (stereo not given), “inactive”.
`O=C(/C=C/c1ccc(O)cc1)OCC1=C[C@@H](O)[C@@H]2C=CO[C@@H](O[C@@H]3O[C@H](CO)[C@@H](O)[C@H](O)[C@H]3O)[C@H]12`: the outcome is “inactive [at 17.4 µM]”.
As for `CC(C)CC(=O)OC[C@H]1O[C@@](COC(=O)CC(C)C)(O[C@H]2O[C@H](CO)[C@@H](O)[C@H](O)[C@H]2O)[C@@H](OC(=O)CC(C)C)[C@@H]1OC(=O)CC(C)C`, the outcome was “inactive [at 17.4 µM]”.
For `COc1cc(COC2OC(CO)C(O)C(O)C2O)cc(OC)c1O` (stereo not given), the outcome was inactive.
For `O=C(CCCCc1ccc2ccccc2c1)C(F)(F)F`, the outcome is “inactive [at 92 µM]”.
In the case of `CC(C)(C)NCc1cc(Nc2ccnc3cc(Cl)ccc23)c2c(c1O)CCCC2`, the outcome is “inactive [at 0.588 µM]”.
In the case of `CC(=O)O[C@H](C[C@@H](C)[C@H]1C(=O)[C@H](O)[C@@]2(C)[C@@H]3CCC4C(C)(C)[C@@H](O[C@@H]5OC[C@H](O)[C@H](O)[C@H]5O)CC[C@@]45C[C@@]35CC[C@]12C)[C@@H]1OC1(C)C` (stereo not given in full), the outcome is “inactive [at 17.4 µM]”.
As for `NC(=O)c1ccc(OCC2NC(=O)C3CCCN3C2=O)cc1` (stereo not given), the entry is “inactive”; as for `CC(=O)NC(CCC(=O)O)C(=O)NCCc1ccc(O)cc1` (stereo not given), “inactive”; as for `C=CCc1ccc(O[C@@H]2O[C@H](CO[C@@H]3O[C@@H](C)[C@H](O)[C@@H](O)[C@H]3O)[C@@H](O)[C@H](O)[C@H]2O)cc1`, “inactive [at 17.4 µM]”.
In the case of `Nc1nonc1C(=Nc1ccc(F)c(Cl)c1)NO`, the compound was classed as inactive.
Regarding `CCn1nnnc1NCc1ccc(C(C)C)cc1`, the compound was called inactive.
With `C#C[C@]1(O)CC[C@H]2[C@@H]3CCC4=C/C(=N/O)CC[C@@H]4[C@H]3CC[C@@]21CC`, the result was inactive.
For `C[C@]12C=CC(=O)C=C1CC[C@@H]1[C@@H]2[C@@H](O)C[C@@]2(C)[C@H]1CC[C@]2(O)C(=O)COC(=O)CCC(=O)O` the value was “inactive”; for `Nc1ncnc2c1ncn2[C@H]1CCCO1`, “inactive”.
